USP7 inh: inhibitors of human USP7 deubiquitinase; inhibition, % at 20 µM; actives 0.3% (n = 47,000); purified USP7, Ub-rhodamine cleavage fluorescence; Q93009
USP8 inh: blocks human USP8 ubiquitin-rhodamine cleavage; purified USP8, Ub-rhodamine cleavage fluorescence, 30 min; inhibition, % at 20 µM; actives 4.2% (n = 47,000)
UCHL1 block: blocks human UCHL1 ubiquitin-rhodamine cleavage. AID 1645859. actives 0.2% (n = 47,000). inhibition, % at 20 µM. P09936. purified UCHL1, Ub-rhodamine cleavage fluorescence
USP10 inh: human USP10 deubiquitinase inhibition; Q14694; purified USP10, Ub-rhodamine fluorescence, 60 min; inhibition, % at 20 µM; actives 1.1% (n = 47,000); AID 1645856
A number is an active result; i = inactive. An excerpt weighted towards active compounds, which were near 5% of everything screened. Rule as the data show it: active = inhibition above about 30%; inactive = the rest.

SMILES | USP7 inh | USP8 inh | UCHL1 block | USP10 inh
Cc1ccccc1C(=O)Nc1ccc(Cc2ccc(NC(=O)c3ccccc3C)c(O)c2)cc1O | i | 43 | i | i
CC(C)NC(=O)N1CCN(c2ccc3ccc(C(=O)NCC(F)(F)F)cn23)CC1 | i | i | i | i
Cc1ccc(-c2nc(NC(=O)COc3ccc(Cl)cc3)no2)cc1 | 64 | 93 | i | 65
COc1ccc(C(=O)[C@@H]2[C@H](C(=O)OC(c3ccccc3)c3ccccc3)N3c4ccccc4C=CC3[C@@]23C(=O)Nc2ccccc23)cc1 (stereo partly specified) | i | 45 | i | i
O=C(Nc1ccc2c(c1)OCO2)c1noc2c1CCc1sccc1-2 | i | 53 | i | i
O=C1c2oc3ccccc3c(=O)c2C(c2ccco2)N1c1nc2ccc(F)cc2s1 (stereo unspecified) | i | i | i | i
O=C1Nc2ccccc2C2(CCN(S(=O)(=O)c3ccccn3)CC2)O1 | i | i | i | i
CS(=O)(=O)c1cccc(-c2nnc(NC(=O)c3ccc(Cc4ccccc4)cc3)o2)c1 | i | 35 | i | 41
O=C(Nc1cc(F)c2nc(N3CCCC3)ccc2c1)c1ccco1 | i | 70 | i | i
CCCCC(=O)Nc1ccc(C(=O)OCc2cc(=O)n3cc(C)sc3n2)cc1 | i | i | i | i
FC(F)(F)c1cc(NCc2cccs2)nc(-c2ccccn2)n1 | i | i | i | i
O=C(Nc1cnc(N2CCCCCC2)nc1)c1ccc(F)cc1F | i | i | i | i
Cc1cc(C(=O)N2CCCCC2)c2c(=O)n(Cc3ccc4nonc4c3)c(=O)n(C)c2n1 | i | 43 | i | i
Cn1c(=O)c(-c2ccc(C(=O)NCc3ccc4c(c3)OCO4)cc2)nc2cccnc21 | i | 40 | i | i
Cc1ccc(C(=O)N(Cc2nc3nc(C)cc(=O)n3[nH]2)c2ccccc2)cc1 | i | i | i | i
COc1ccc(OC)c(NC(=O)c2sc(-c3ccccc3)nc2C)c1 | i | 42 | i | i
O=C(Cc1ccccc1)Nc1ccc2[nH]ncc2c1 | i | 61 | i | i
CC(C)C(=O)N1CCc2cc(-c3csc(NC(=O)CN4CCCCC4)n3)ccc21 | i | i | i | i
Cn1c(=O)c(-c2ccc(C(=O)NCc3cccc(Cl)c3)cc2)nc2cccnc21 | i | 43 | i | i
O=C(c1cnc2[nH][nH]c(=O)c2c1)c1cc(Cl)cc(Cl)c1O | 79 | 94 | 62 | 87
COc1ccc(CCN2Cc3cc4ccccc4nc3OC2=O)cc1 | i | i | i | i
COc1cc(NC(=O)Cc2ccccc2)ccc1NC(=O)c1cc2ccccc2o1 | i | i | i | 33.9
CCOC(=O)c1cnc(Nc2ccccc2OCC)c2ccccc12 | i | 60 | i | i
O=C(NCCCN1CCCC1=O)c1cc2cn(C3CC3)cc2s1 | i | 66 | i | i
CN(C)c1cccc(C(=O)Nc2cc(-c3cccnc3)no2)c1 | i | i | i | i
SMILES | USP7 inh | USP8 inh | UCHL1 block | USP10 inh
CN1c2cc(Cl)ccc2-c2nc(SCC(=O)Nc3ccc(F)cc3)ncc2S1(=O)=O | i | i | i | i
COc1ccc(-n2c(SCC(=O)Nc3cc(Cl)ccc3C(=O)O)nc3ccccc3c2=O)cc1Cl | 35 | 39 | i | 59
O=c1c(S(=O)(=O)c2cc(F)cc(F)c2)c[nH]c2cc(Cl)ccc12 | i | 80 | i | i
COc1ccc(-c2nc(C)c(C(=O)NCCc3ccc(S(N)(=O)=O)cc3)s2)cc1 | i | 37 | i | 30
O=C(/C=C/c1ccc2c(c1)OCO2)NCc1nnc2c(C(F)(F)F)cc(Cl)cn12 | i | i | i | i
O=C(Nc1ccc(Cl)cc1)C1CCN(c2nc3nc[nH]c(=O)c3s2)CC1 | i | i | i | i
O=C(Cn1c(=O)[nH]c2c(-c3ccccc3)c[nH]c2c1=O)NCc1ccccc1Cl | i | 41 | i | i
Cc1ccc(NC(=O)CSc2nnc(-c3ccccn3)n2Cc2ccco2)cc1C | i | i | i | i
Nc1ncccc1C(=O)N1CC[C@@H]2[C@H]1CCCC(=O)N2Cc1ccc(F)cc1 | i | i | i | i
Cc1sc(NC(=O)c2ccccc2)c(C(c2cccnc2)N2CCC(C)CC2)c1C (stereo unspecified) | i | i | i | i
CNC(=O)c1cn(C)nc1S(=O)(=O)N1CCN(c2ccccc2F)CC1 | i | i | i | i
CCCOc1ccc(C2CN3C(=O)CN(CCN4CCOCC4)C(=O)[C@]3(C)c3[nH]c4ccccc4c32)cc1OC (stereo partly specified) | i | i | i | i

Source: PubChem (Buhrlage Lab, Dana-Farber Cancer Institute and Novartis Institutes for BioMedical Research (Cambridge, Mass))
